From PubChem BioAssay
This is a sample that favours compounds with a hit; in the whole collection about 2.9% have one here.
A3G deaminase: blocks human APOBEC3G single-stranded DNA deamination | recombinant A3G, ssDNA deamination FAM/TAMRA fluorescence | inhibition, % at 20 µM | 330,000 compounds, 0.28% hits | AID 493012;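 active means inhibition of at least 40% at 20 µM, with no more than 30% in the related APOBEC3A deaminase screen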
Target sequence (Q9HC16 whole entry, looked up): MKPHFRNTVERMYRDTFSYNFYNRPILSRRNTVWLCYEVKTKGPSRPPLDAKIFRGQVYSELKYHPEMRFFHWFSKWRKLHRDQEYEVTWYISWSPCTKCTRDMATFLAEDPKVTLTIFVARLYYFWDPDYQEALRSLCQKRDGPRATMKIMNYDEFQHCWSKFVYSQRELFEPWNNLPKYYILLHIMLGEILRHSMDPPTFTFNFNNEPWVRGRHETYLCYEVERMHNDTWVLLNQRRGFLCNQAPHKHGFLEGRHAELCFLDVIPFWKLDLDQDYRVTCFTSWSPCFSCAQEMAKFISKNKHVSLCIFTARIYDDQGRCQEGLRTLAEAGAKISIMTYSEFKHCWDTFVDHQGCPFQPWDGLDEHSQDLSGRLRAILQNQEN
NadD inh: inhibitors of Staphylococcus aureus NadD; inhibition, % at 20 µM; purified NadD enzyme, colorimetric absorbance read-out; 360,000 compounds, 0.78% hits; in the data active means inhibition above about 26%
APOBEC3A inh: inhibitors of human APOBEC3A DNA deaminase; recombinant A3A, FAM/TAMRA ssDNA deamination fluorescence; inhibition, % at 20 µM; 330,000 compounds, 0.41% hits;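 active means at least 40% inhibition at 20 µM here, with at most 30% in a related deaminase screen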
Target sequence (P31941 whole entry, looked up): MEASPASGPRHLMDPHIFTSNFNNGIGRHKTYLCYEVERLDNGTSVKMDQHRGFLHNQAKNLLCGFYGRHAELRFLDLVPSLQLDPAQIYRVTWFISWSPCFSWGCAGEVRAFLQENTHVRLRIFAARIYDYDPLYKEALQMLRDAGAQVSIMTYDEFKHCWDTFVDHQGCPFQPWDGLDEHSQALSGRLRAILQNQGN
TAG inh: triacylglycerol accumulation inhibition. H9c2 cells, Nile Red lipid (TAG) fluorescence; cells loaded with 200 µM oleic acid. inhibition, % at 12.5 µM. 230,000 compounds, 0.66% hits;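 active means pattern-corrected inhibition of lipid staining of at least 50% with the nuclear-stain viability signal not falling by more than 50%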
PfGluPho inh: PfG6PD (Plasmodium falciparum) enzyme inhibition | inhibition, % at 20 µM | PfGluPho enzyme, NADPH resazurin-diaphorase fluorescence | 350,000 compounds, 0.78% hits;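 active means inhibition reaching at least a set limit at 20 µM in the primary screen, cut at about 59% in these data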
H9c2 protect: protects H9c2 cardiomyocytes from peroxide injury; H2O2 injury protection, ATPLite, 2 h; protection from H2O2 cell death, % at 20 µM; 360,000 compounds, 0.63% hits; AID 588492;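 active means compounds giving at least 50% protection of heart cells from peroxide-induced death in the single-dose screen, raw or plate-pattern-corrected value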
NadD conf: confirmation of Staphylococcus aureus NadD inhibitors; purified S. aureus NadD, colorimetric enzyme assay; AID 624309; shares compounds with NadD inh; inhibition, % at 20 µM; 2,000 compounds, 13% hits; in the data active means inhibition mostly above about 42%, no sharp cut-off; inactive means mostly below about 42%
Numbers stand for hits; 0 = inactive; - = no result shown.

SMILES	A3G deaminase	NadD inh	APOBEC3A inh	TAG inh	PfGluPho inh	H9c2 protect	NadD conf
O=C1CC(/C=C/c2ccc(Cl)cc2)=Nc2ccccc2N1	0	33	0	0	0	0	0
O=C(N[C@H]1C/C=C\C[C@@H](CC(=O)N(CCO)Cc2ccccc2)C(=O)N[C@H](Cc2c[nH]c3ccccc23)COC1=O)OCC1c2ccccc2-c2ccccc21	0	36	0	0	0	0	0
COc1cccc(OC)c1C(=O)Nc1ccc(C(=O)NCc2ccccc2)cc1	0	0	0	0	0	0	-
C#CCOCCOCCOCCNc1nc(N2CCN(C(=O)[C@H]([C@@H](C)CC)n3cc([C@@H](N)Cc4ccc(O)cc4)nn3)CC2)nc(N2CCN(C(=O)[C@H](Cc3cc4ccccc4[nH]3)n3cc([C@@H](N)CC(C)C)nn3)CC2)n1	0	48.3	0	0	0	0	0
Cc1cccn2c(=O)c3cc(C(N)=S)c(=N)n(CCCN4CCOCC4)c3nc12	0	36	0	0	0	0	0
CC(C)[C@H]1COCCS(=O)(=O)N1Cc1ccccc1	0	0	0	-	0	0	-
Cc1ccc(Cl)cc1Nc1nc(-c2sc(NC(=O)c3cccc(Cl)c3)nc2C)cs1	0	-	0	-	-	-	-
CCn1cnc2cc(NCc3ccc(OC)cc3)ccc21	0	0	0	-	0	0	-
CCOC(=O)C1=C(C)c2ccccc2N(C(=O)OC)C1(C)C(=O)OCC (stereo unspecified)	0	44	0	0	61	0	69
CSc1nc(SCC(=O)O)c2sc3nc(-c4ccccc4)c4c(c3c2n1)CCC4	-	28	-	0	0	0	0
COc1ccc(-c2[nH]ncc2CN2CCCCCCC2)c(OC)c1	0	30	0	0	0	0	0
O=C1OCC(c2ccc(Cl)s2)=C1c1ccccc1[N+](=O)[O-]	0	0	0	-	0	0	-
C/C(=C/CCC(C)[C@H]1CC[C@@]2(C)C3=C(CC[C@]12C)[C@@]1(C)CCC(=O)C(C)(C)[C@@H]1CC3)C(=O)O (stereo partly specified)	-	44.7	-	0	0	0	0
COCCCNC(=O)CN(Cc1ccccc1)S(=O)(=O)c1ccccc1	0	0	0	0	0	0	-
O=C(NNC(=S)NC(=O)c1sc2ccccc2c1Cl)c1ccc(Cl)cc1	0	36	0	-	0	0	0
CCCCn1c(SC(C)C(=O)c2ccc(OC)cc2)nc2cc(S(N)(=O)=O)ccc21 (stereo unspecified)	0	0	0	-	0	0	-
Cc1c(C(=O)NNC(=O)c2csc(N3CCOCC3)n2)oc2ccc(Br)cc12	-	32	-	0	0	0	0
N=C1S/C(=C\c2ccc(-c3cccc(Cl)c3)o2)C(=O)N1c1nccs1	-	76	-	-	0	0	0
O=C(Nc1ccc(S(=O)(=O)Nc2nccs2)cc1)c1cc(-c2ccccc2Cl)nc2ccccc12	0	67	0	0	0	0	65
O=C1OC(c2cccs2)=N/C1=C\c1ccc(-c2cccc(Cl)c2)o1	0	46	0	-	0	0	0
CCC1CCC(C(=O)NC(CCSC)C(=O)NCCN(CC(C)C)CC(C)C)CC1 (stereo unspecified)	0	0	0	0	0	0	-
O=C(Cc1ccccc1)Nc1ncnc2c1C(c1ccccc1)c1c(ccc3ccccc13)O2 (stereo unspecified)	0	31.6	0	-	0	0	0
COc1cc(Nc2cccc(-c3ccccc3)n2)cc(OC)c1OC	-	0	-	0	-	0	-
CC1=C(C#N)C(=O)N(C2CCS(=O)(=O)C2)C(=O)/C1=C\c1ccc(C)o1 (stereo unspecified)	0	-	0	-	-	-	-
C[C@H]1CN([C@@H](C)CO)C(=O)CCCn2cc(nn2)CO[C@@H]1CN(C)S(=O)(=O)c1ccc(C#N)cc1	-	0	-	0	0	0	-
SMILES	A3G deaminase	NadD inh	APOBEC3A inh	TAG inh	PfGluPho inh	H9c2 protect	NadD conf
Cc1ccc(NCc2ccccc2OCc2ccccc2F)cc1	0	0	0	0	0	0	-
Cc1cc[n+](CC(=O)c2ccc(NC(=O)c3ccccc3)cc2)c2ccccc12	0	37	0	0	0	0	0
COc1cccc(NC(=O)CN(C)C(=O)CCCNC(=O)c2ccc(Cl)cc2)c1	0	0	0	0	0	0	-
Cc1c(C(=O)OC/C(O)=C(\C#N)c2nc3ccccc3[nH]2)oc2ccc(Br)cc12	0	43	0	0	0	0	0
O=S(=O)(Nc1cccc(-c2ccc(N3CCCCCC3)nn2)c1)c1ccc(C(F)(F)F)cc1	0	36.2	0	-	0	0	0
Cc1ccc([N+](=O)[O-])cc1S(=O)(=O)Nc1cccc(-c2ccc(N3CCCC3)nn2)c1	0	43.8	0	0	0	0	54.5
O=C(CCNC(=O)c1ccc([N+](=O)[O-])cc1)Nc1ccc(S(=O)(=O)N2CCOCC2)cc1	0	0	0	0	0	0	-
COc1cc(NC(=O)COc2ccc(Cl)cc2)ccc1-c1cc2ccccc2oc1=O	0	38.1	0	-	0	0	0
COC(=O)c1ccc(/C=N/NC(=O)CCSc2nc3ccccc3s2)cc1	0	-	0	-	-	-	-
COc1ccccc1CC(=O)OC(C)C(=O)Nc1ccc(S(=O)(=O)N2CCCCC2)cc1 (stereo unspecified)	0	0	0	0	0	0	-
COc1ccc(OC)c(S(=O)(=O)CC(=O)c2cc3ccc(OC)cc3oc2=O)c1	0	35.7	0	-	0	0	0
Cc1nc(NC(=O)c2ccco2)sc1-c1csc(Nc2ccc(Cl)cc2Cl)n1	0	53	0	0	0	0	0
CC(C)(C)OC(=O)NC1CNNC1=O (stereo unspecified)	0	0	0	0	0	0	-
CCc1nc2ccccc2c(C(=O)OCC(=O)N2CC(C)OC(C)C2)c1C (stereo unspecified)	0	0	0	0	0	0	-
Cc1oc(-c2ccc(F)cc2)cc1-c1nn2c(-c3ccoc3C)nnc2s1	0	53	0	0	0	0	0
O=C(NCc1ccco1)c1ccc(Cl)cc1[N+](=O)[O-]	-	0	-	-	0	0	-
COc1ccc(CNC(=O)C(c2ccco2)N(Cc2cccs2)C(=O)Cc2cccs2)cc1 (stereo unspecified)	0	0	0	0	0	0	-
COC(=O)c1cccc(CN2C(=O)SC(Nc3ccccc3)C2=O)c1 (stereo unspecified)	0	30.7	0	0	0	0	0
CCN(CC)C1=CC(=[N+]2CCCC2)CC(C)(C)C1	0	0	0	-	0	0	-
